Reference: the supplement of paper PMC6522484
± gives the standard deviation of the averaged measurements.

Tested on: SW480
Assay: cell viability (CellTiter-Glo) relative to plate median (fraction of plate median); higher = more viable cells
Details: 5 µM; treatment time 24 h; reporter: 7TFP
Summary of the method: (§1)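 Stable lentiviral TCF/Wnt firefly luciferase reporters (7TFP or TCF4/Wnt) were present in the colorectal cancer cell lines used. These cells received library compounds at a final 5 µM for 24 h, and parallel plates were read for firefly luciferase or CellTiterGlo luminescence. Each well was normalised to the plate median, and the value reported is the mean of two independent replicates.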

Compared with `Cc1cc(O)c2c(c1)C(=O)c1cccc(O)c1C2=O`, `O=c1cc(-c2ccccc2)oc2cc(O)c(O)c(O)c12` is higher in cell viability: 0.936 ± 0.013 for the first, 1.12 ± 0.035 for the second.

`COC(=O)C[C@H]1C(C)(C)C(=O)[C@@H]2CC3=C4CC(=O)O[C@@H](c5ccoc5)[C@]4(C)CC[C@@H]3[C@@]1(C)C2=O` and `C[C@]12C=CC(=O)C=C1CC[C@@H]1[C@@H]2[C@@H](O)C[C@@]2(C)[C@H]1CC[C@]2(O)C(=O)COC(=O)CCC(=O)O` are the same in cell viability: 1.035 ± 0.0071 for the first, 1.03 ± 0.014 for the second.

`CC[C@@]1(O)C(=O)OCc2c1cc1n(c2=O)Cc2cc3cc(O)ccc3nc2-1` and `CC1CCc2cc(F)cc3c(=O)c(C(=O)O)cn1c23` (stereo not given) are within error of each other in cell viability: 0.999 ± 0.14 for the first, 0.972 ± 0.013 for the second.

`C#C[C@]1(OC(C)=O)CC[C@H]2[C@@H]3CCC4=CC(=O)CC[C@@H]4[C@H]3CC[C@@]21C` and `C=C1C(=O)C[C@@H]2[C@@H]3CC[C@@H](C(=O)O)[C@@]12CC3(C)C` [Terrecyclic Acid A] are within error of each other in cell viability: 0.973 ± 0.052 for the first, 0.974 ± 0.022 for the second.

`CCN(CC)CCOCCOC(=O)C1(c2ccccc2)CCCC1` and `CC1(C)S[C@@H]2[C@H](NC(=O)[C@H](N)c3ccccc3)C(=O)N2[C@H]1C(=O)O` are within error of each other in cell viability: 0.916 ± 0.013 for the first, 0.969 ± 0.1 for the second.

`C=CCCCCCCCCC(=O)O` and `CCCCCC/C=C\CCCCCCCc1cccc(O)c1C(=O)O` are within error of each other in cell viability: 1 ± 0.022 for the first, 1.05 ± 0.042 for the second.

`Cc1cc(=O)oc2c(O)c(O)ccc12` and `O=c1cc(-c2ccccc2)oc2c(O)c(O)ccc12` are within error of each other in cell viability: 0.925 ± 0.044 for the first, 0.98 ± 0.015 for the second.

Going from `CNCC[C@H](Oc1cccc2ccccc12)c1cccs1` to `CC(COc1ccccc1)NC(C)C(O)c1ccc(O)cc1` (stereo not given), the cell viability falls from 1.05 ± 0.028 to 0.916 ± 0.017.

`COc1ccc(C2CC(=O)c3ccc(OC)cc3O2)cc1` (stereo not given) and `COc1cc2c(=O)c(-c3ccc4c(c3)OCO4)coc2c(OC)c1OC` are within error of each other in cell viability: 1.05 ± 0.05 for the first, 1 ± 0.011 for the second.

`Cc1cc(C)cc(OCC2CNC(=O)O2)c1` (stereo not given) and `COc1cc(/C=C/C(=O)O)ccc1O` [Ferulic acid (Biofocus)] are within error of each other in cell viability: 0.975 ± 0.05 for the first, 1.02 ± 0.014 for the second.

`FC(F)(F)C(Cl)Br` (stereo not given) and `Cc1ccc(-c2cc(C(F)(F)F)nn2-c2ccc(S(N)(=O)=O)cc2)cc1` are within error of each other in cell viability: 0.9715 ± 0.0035 for the first, 0.987 ± 0.047 for the second.

`CC[C@H]1OC(=O)[C@H](C)[C@@H](O[C@H]2C[C@@](C)(OC)[C@@H](O)[C@H](C)O2)[C@H](C)[C@@H](O[C@@H]2O[C@H](C)C[C@H](N(C)C)[C@H]2O)[C@](C)(O)C[C@@H](C)CN(C)[C@H](C)[C@@H](O)[C@]1(C)O` and `CC1=C(/C=C/C(C)=C/C=C/C(C)=C/C=C/C=C(C)/C=C/C=C(C)/C=C/C(=O)[C@]2(C)C[C@@H](O)CC2(C)C)C(C)(C)C[C@H](O)C1` are within error of each other in cell viability: 1.01 ± 0.049 for the first, 0.997 ± 0.033 for the second.

`O=C(O)C1=C(CSc2nnnn2CS(=O)(=O)O)CS[C@@H]2[C@H](NC(=O)[C@H](O)c3ccccc3)C(=O)N12` and `CN1CCN(CC/C=C2/c3ccccc3Sc3ccc(S(=O)(=O)N(C)C)cc32)CC1` are within error of each other in cell viability: 0.973 ± 0.052 for the first, 1.07 ± 0.064 for the second.

Compared with `CC(C)[C@H](N)C(=O)OCCOCn1cnc2c(=O)nc(N)[nH]c21`, `CCOc1nc2cccc(C(=O)OC(C)OC(=O)OC3CCCCC3)c2n1Cc1ccc(-c2ccccc2-c2nn[nH]n2)cc1` (stereo not given) is higher in cell viability: 0.938 ± 0.0071 for the first, 1.045 ± 0.0071 for the second.

Going from `COc1c2ccoc2nc2c(OC)c(OCC(O)C(C)(C)O)ccc12` (stereo not given) to `CC(C(=O)O)c1ccc2c(c1)[nH]c1ccc(Cl)cc12` (stereo not given), the cell viability falls from 1 ± 0.013 to 0.968 ± 0.0071.

First: COC(=O)c1c(OC)cc2c(c1C)Oc1c(Cl)c(OC(C)=O)c(Cl)c(C)c1C(=O)O2
Second: O=c1c(-c2cc(O)c(O)c(O)c2)coc2cc(O)c(O)c(O)c12
The cell viability of the first is lower: 0.9875 ± 0.0064 for the first, 1.04 for the second.

First: C#CCCCCCCCCCCCC(O)CC(O)COC(C)=O (stereo not given)
Second: CCN1CCN(c2cc3c(cc2F)c(=O)c(C(=O)O)cn3C2CC2)CC1
The cell viability of the first is higher: 1.06 ± 0.014 for the first, 0.921 ± 0.03 for the second.

`C/C1=C\CC(C)(C)/C=C/CC2(C)OC2CC1` (stereo not given) and `C=CC(C)(O)CCC1C(=C)CC(O)C2C(C)(C)CCCC12C` (stereo not given) are within error of each other in cell viability: 1.03 ± 0.035 for the first, 0.996 ± 0.0057 for the second.

`CN(C)CCN(Cc1ccccc1)c1ccccn1` and `CC(C)NNC(=O)c1ccncc1` are the same in cell viability: 1 ± 0.022 for the first, 1 ± 0.083 for the second.

Going from `N=C(N)N/N=C/c1c(Cl)cccc1Cl` to `OC(Cn1cncn1)(Cn1cncn1)c1ccc(F)cc1F`, the cell viability falls from 1.02 ± 0.014 to 0.9295 ± 0.0064.

Tested on: DLD1
Assay: TCF/Wnt firefly luciferase reporter signal relative to plate median (fraction of plate median); higher = higher Wnt reporter signal
Details: 5 µM; treatment time 24 h; reporter: 7TFP
Summary of the method: as §1

`Cc1cc(O)c2c(c1)C(=O)c1cccc(O)c1C2=O` and `O=c1cc(-c2ccccc2)oc2cc(O)c(O)c(O)c12` are within error of each other in “TCF/Wnt firefly luciferase reporter signal” value: 0.893 ± 0.15 for the first, 0.927 ± 0.073 for the second.

Compared with `COC(=O)C[C@H]1C(C)(C)C(=O)[C@@H]2CC3=C4CC(=O)O[C@@H](c5ccoc5)[C@]4(C)CC[C@@H]3[C@@]1(C)C2=O`, `C[C@]12C=CC(=O)C=C1CC[C@@H]1[C@@H]2[C@@H](O)C[C@@]2(C)[C@H]1CC[C@]2(O)C(=O)COC(=O)CCC(=O)O` is higher in “TCF/Wnt firefly luciferase reporter signal” value: 0.924 ± 0.0028 for the first, 1.075 ± 0.0071 for the second.

`CC[C@@]1(O)C(=O)OCc2c1cc1n(c2=O)Cc2cc3cc(O)ccc3nc2-1` and `CC1CCc2cc(F)cc3c(=O)c(C(=O)O)cn1c23` (stereo not given) are within error of each other in “TCF/Wnt firefly luciferase reporter signal” value: 0.871 ± 0.1 for the first, 0.953 ± 0.039 for the second.

`C#C[C@]1(OC(C)=O)CC[C@H]2[C@@H]3CCC4=CC(=O)CC[C@@H]4[C@H]3CC[C@@]21C` and `C=C1C(=O)C[C@@H]2[C@@H]3CC[C@@H](C(=O)O)[C@@]12CC3(C)C` [Terrecyclic Acid A] are within error of each other in “TCF/Wnt firefly luciferase reporter signal” value: 0.925 ± 0.022 for the first, 0.957 ± 0.1 for the second.

`CCN(CC)CCOCCOC(=O)C1(c2ccccc2)CCCC1` and `CC1(C)S[C@@H]2[C@H](NC(=O)[C@H](N)c3ccccc3)C(=O)N2[C@H]1C(=O)O` are within error of each other in “TCF/Wnt firefly luciferase reporter signal” value: 1.12 ± 0.16 for the first, 1 ± 0.083 for the second.

`C=CCCCCCCCCC(=O)O` and `CCCCCC/C=C\CCCCCCCc1cccc(O)c1C(=O)O` are within error of each other in “TCF/Wnt firefly luciferase reporter signal” value: 1.01 ± 0.025 for the first, 0.985 ± 0.14 for the second.

Going from `Cc1cc(=O)oc2c(O)c(O)ccc12` to `O=c1cc(-c2ccccc2)oc2c(O)c(O)ccc12`, the “TCF/Wnt firefly luciferase reporter signal” value rises from 0.869 ± 0.08 to 1.13 ± 0.071.

First: CNCC[C@H](Oc1cccc2ccccc12)c1cccs1
Second: CC(COc1ccccc1)NC(C)C(O)c1ccc(O)cc1 (stereo not given)
The “TCF/Wnt firefly luciferase reporter signal” value of the first is lower: 0.87 ± 0.023 for the first, 1.18 ± 0.05 for the second.

`COc1ccc(C2CC(=O)c3ccc(OC)cc3O2)cc1` (stereo not given) and `COc1cc2c(=O)c(-c3ccc4c(c3)OCO4)coc2c(OC)c1OC` are within error of each other in “TCF/Wnt firefly luciferase reporter signal” value: 1.05 ± 0.12 for the first, 0.94 ± 0.05 for the second.

Compared with `Cc1cc(C)cc(OCC2CNC(=O)O2)c1` (stereo not given), `COc1cc(/C=C/C(=O)O)ccc1O` [Ferulic acid (Biofocus)] is lower in “TCF/Wnt firefly luciferase reporter signal” value: 1.02 for the first, 0.962 ± 0.012 for the second.

Going from `FC(F)(F)C(Cl)Br` (stereo not given) to `Cc1ccc(-c2cc(C(F)(F)F)nn2-c2ccc(S(N)(=O)=O)cc2)cc1`, the “TCF/Wnt firefly luciferase reporter signal” value falls from 1.02 ± 0.028 to 0.919 ± 0.013.

`CC[C@H]1OC(=O)[C@H](C)[C@@H](O[C@H]2C[C@@](C)(OC)[C@@H](O)[C@H](C)O2)[C@H](C)[C@@H](O[C@@H]2O[C@H](C)C[C@H](N(C)C)[C@H]2O)[C@](C)(O)C[C@@H](C)CN(C)[C@H](C)[C@@H](O)[C@]1(C)O` and `CC1=C(/C=C/C(C)=C/C=C/C(C)=C/C=C/C=C(C)/C=C/C=C(C)/C=C/C(=O)[C@]2(C)C[C@@H](O)CC2(C)C)C(C)(C)C[C@H](O)C1` are within error of each other in “TCF/Wnt firefly luciferase reporter signal” value: 0.97 ± 0.1 for the first, 0.947 ± 0.058 for the second.

Compared with `O=C(O)C1=C(CSc2nnnn2CS(=O)(=O)O)CS[C@@H]2[C@H](NC(=O)[C@H](O)c3ccccc3)C(=O)N12`, `CN1CCN(CC/C=C2/c3ccccc3Sc3ccc(S(=O)(=O)N(C)C)cc32)CC1` is higher in “TCF/Wnt firefly luciferase reporter signal” value: 0.915 ± 0.023 for the first, 1.11 ± 0.078 for the second.

`CC(C)[C@H](N)C(=O)OCCOCn1cnc2c(=O)nc(N)[nH]c21` and `CCOc1nc2cccc(C(=O)OC(C)OC(=O)OC3CCCCC3)c2n1Cc1ccc(-c2ccccc2-c2nn[nH]n2)cc1` (stereo not given) are within error of each other in “TCF/Wnt firefly luciferase reporter signal” value: 0.969 ± 0.16 for the first, 1.06 ± 0.2 for the second.

`COc1c2ccoc2nc2c(OC)c(OCC(O)C(C)(C)O)ccc12` (stereo not given) and `CC(C(=O)O)c1ccc2c(c1)[nH]c1ccc(Cl)cc12` (stereo not given) are within error of each other in “TCF/Wnt firefly luciferase reporter signal” value: 1.03 ± 0.047 for the first, 1.04 ± 0.042 for the second.

`COC(=O)c1c(OC)cc2c(c1C)Oc1c(Cl)c(OC(C)=O)c(Cl)c(C)c1C(=O)O2` and `O=c1c(-c2cc(O)c(O)c(O)c2)coc2cc(O)c(O)c(O)c12` are within error of each other in “TCF/Wnt firefly luciferase reporter signal” value: 1.03 ± 0.042 for the first, 1.09 ± 0.035 for the second.

`C#CCCCCCCCCCCCC(O)CC(O)COC(C)=O` (stereo not given) and `CCN1CCN(c2cc3c(cc2F)c(=O)c(C(=O)O)cn3C2CC2)CC1` are within error of each other in “TCF/Wnt firefly luciferase reporter signal” value: 1.08 ± 0.12 for the first, 1.05 ± 0.074 for the second.

`C/C1=C\CC(C)(C)/C=C/CC2(C)OC2CC1` (stereo not given) and `C=CC(C)(O)CCC1C(=C)CC(O)C2C(C)(C)CCCC12C` (stereo not given) are within error of each other in “TCF/Wnt firefly luciferase reporter signal” value: 1.09 ± 0.12 for the first, 0.922 ± 0.15 for the second.

`CN(C)CCN(Cc1ccccc1)c1ccccn1` and `CC(C)NNC(=O)c1ccncc1` are within error of each other in “TCF/Wnt firefly luciferase reporter signal” value: 1 ± 0.25 for the first, 1.07 ± 0.042 for the second.

Compared with `N=C(N)N/N=C/c1c(Cl)cccc1Cl`, `OC(Cn1cncn1)(Cn1cncn1)c1ccc(F)cc1F` is higher in “TCF/Wnt firefly luciferase reporter signal” value: 1.02 ± 0.021 for the first, 1.09 ± 0.028 for the second.
